Compound activity: PubChem, National Center for Advancing Translational Sciences (NCATS)
Only some compounds are listed: those with a hit (about 2.7% of all), similar ones and a draw of the others.
IDH1 R132H inh: qHTS for Inhibitors of mutant isocitrate dehydrogenase 1 (IDH1): qHTS | 390,000 compounds, 0.093% hits | Isocitrate dehydrogenase [NADP] cytoplasmic (Homo sapiens), O75874 | IDH1-R132H enzyme, NADPH consumption, diaphorase/resazurin fluorescence | Potency, µM (doses to about 76.6 µM), for inactives: top-dose activity change, negative = inhibition, hits mostly inhibitors; further: on the % scale 0 is the no-effect control and ±100 the full control effect; nearly all actives have a fitted effect of over 65% in size
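IDH1-R132H (0.5 ug/mL dispensed) in pH 7.5 Tris buffer was preincubated 30 min with compound, then given a substrate mix of 0.016 mM NADPH and 2 mM alpha-KG for 80 min at room temperature; remaining NADPH was read by diaphorase/resazurin fluorescence.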
GLP-1R inv ag: qHTS of GLP-1 Receptor Inverse Agonists (Inhibition Mode). 410,000 compounds, 1.6% hits. HEK293 GLP-1R CRE-luciferase, luminescence, 24 h; GLP-1R form is constitutively active. Potency, µM (highest dose often 38.3 µM), without a hit: at the highest dose activity change, negative = inhibition, actives largely listed as inhibitors; further: on the % scale 0 is the no-effect control and ±100 the full control effect; nearly all actives have a fitted effect of over 55% in size
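Cells are plated, allowed 12 hours at 37 deg C, then treated with compounds for 24 hr before luciferase detection reagent is added and luminescence is read after 12 min at room temperature. The HEK293 line carries constitutively active GLP-1R with a cAMP-responsive reporter.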
GLP1R ag: qHTS of GLP-1 Receptor Agonists. 380,000 compounds, 0.007% hits. Glucagon-like peptide 1 receptor (Homo sapiens), P43220. HEK293 GLP-1R CRE-luciferase, luminescence, 4-6 h; cells express a hypersensitive GLP-1R form. Potency, µM (highest dose often 45.6 µM), for the others: at the highest dose activation, hits mostly activators; further: % of control where 0% means no effect
TrxR1 substrate: qHTS Assay for Substrates of Mammalian Selenoprotein Thioredoxin Reductase 1 (TrxR1): qHTS; purified TrxR1 substrate turnover, NADPH consumption readout; Thioredoxin reductase 1, cytoplasmic (Rattus norvegicus), O89049; 390,000 compounds, 0.01% hits; AID 588456, 2011; Potency, µM (series often up to 114 µM), for the others: at the highest dose activity change, negative = substrate turnover; further: on the % scale 0 is the no-effect control and ±100 the full control effect; nearly all actives have a fitted effect of over 50% in size
Target sequence (O89049 whole entry, looked up): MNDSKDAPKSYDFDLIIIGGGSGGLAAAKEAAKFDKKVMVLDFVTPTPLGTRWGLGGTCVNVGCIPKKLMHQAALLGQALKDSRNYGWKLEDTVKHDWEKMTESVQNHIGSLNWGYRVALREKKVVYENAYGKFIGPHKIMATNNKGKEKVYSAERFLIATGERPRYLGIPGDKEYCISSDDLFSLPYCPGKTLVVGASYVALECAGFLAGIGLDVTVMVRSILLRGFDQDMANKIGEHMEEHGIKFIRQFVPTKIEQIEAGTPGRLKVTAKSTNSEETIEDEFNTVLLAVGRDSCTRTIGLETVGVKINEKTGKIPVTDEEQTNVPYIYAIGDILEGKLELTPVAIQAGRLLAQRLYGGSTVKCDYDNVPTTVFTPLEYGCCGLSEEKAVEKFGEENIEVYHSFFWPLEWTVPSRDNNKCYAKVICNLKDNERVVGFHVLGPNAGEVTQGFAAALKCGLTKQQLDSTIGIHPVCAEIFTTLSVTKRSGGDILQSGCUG
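Rat TrxR1, dispensed at 90 nM, was prereduced with 400 uM NADPH (final) for 5 min at ~22 deg C, then incubated with compound 15 min before 400 uM selenite. A first-read NADPH fluorescence drop versus no-compound background flagged substrates.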
HEK293 tox: qHTS of GLP-1 Receptor Inverse Agonists: Cytotox Screen. HEK293 cAMP-luciferase reporter cells, luminescence, 24 h. Potency, µM (doses to about 38.3 µM), inactives show at the highest dose activity change, negative = inhibition, most hits filed as inhibitors. 410,000 compounds, 0.13% hits. AID 624418, 2012;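 further: loss of luciferase light is scored as toxicity; on the % scale 0 is the no-effect control and ±100 the full control effect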
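Step one: seed cells (200 cells/uL, DMEM with 10% Nu serum, 1% pen-strep). Step two: 12-hour incubation at 37 deg C. Step three: pin 23 nL compound, incubate 24 hr. Step four: add luciferase reagent, read luminescence 12 min later.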
TrxR1 inh: qHTS Assay for Inhibitors of Mammalian Selenoprotein Thioredoxin Reductase 1 (TrxR1): qHTS | recombinant rTrxR1, NADPH fluorescence consumption, selenite substrate | 390,000 compounds, 1% hits | Potency, µM (top dose mostly 114 µM), without a hit: at the highest dose activity change, negative = inhibition, hits mostly inhibitors | Thioredoxin reductase 1, cytoplasmic (Rattus norvegicus), O89049; further: on the % scale 0 is the no-effect control and ±100 the full control effect; nearly all actives have a fitted effect of over 65% in size
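Rat TrxR1 (90 nM in the dispensed reagent) was pre-reduced with 400 uM NADPH for 5 min at room temperature, then incubated with compound for 15 min. After 400 uM selenite was added, NADPH fluorescence (Ex 340/Em 450 nm) was followed for 8 min.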
* marks the source's active call; other numbers are inactive results; [ ] = another dose, or the depositor's remark. The call rests on the fitted dose curve; in most records, active means well fitted curve in the direction sought with a large enough effect; inconclusive means small, poorly fitted or top-dose-only effect, or another doubt; inactive means no such curve, though single readings can be large; an effect the other way counts as inactive or inconclusive. Potency means the concentration at half of the fitted maximal effect.

How did O=C(C[n+]1ccccc1Br)c1ccc(I)cc1 do in these assays?
TrxR1 substrate: -3%; TrxR1 inh: inconclusive

How did O=C(CN1CCCCCCC1)NC(=O)NC1CCCCC1 do in these assays?
IDH1 R132H inh: 12%; GLP-1R inv ag: 4µM*; GLP1R ag: 5%; TrxR1 substrate: 2%[57.1 µM]; HEK293 tox: 1%; TrxR1 inh: -17%

Results for O=C(NC1CCCC1)C(c1ccncc1)N(Cc1ccccc1)C(=O)Cc1cccs1 (configuration not stated) ?
IDH1 R132H inh: 6%; GLP-1R inv ag: 3%; GLP1R ag: 3%; TrxR1 substrate: 11%; HEK293 tox: -11%; TrxR1 inh: 18%

Results for CCN1CCN(C(=O)c2cnn(-c3cccc(C)c3)c2C2CCN(C(=O)OC(C)(C)C)CC2)CC1 ?
IDH1 R132H inh: -12%; GLP-1R inv ag: 5%; TrxR1 substrate: 2%; HEK293 tox: -15%; TrxR1 inh: 5%

How did O=Cc1c(Cl)nc2ccccn2c1=O do in these assays?
IDH1 R132H inh: 5%; GLP-1R inv ag: 19%; GLP1R ag: -1%; TrxR1 substrate: 21%; HEK293 tox: -13%; TrxR1 inh: 18µM*

What do the screens show for `COc1ccc(C2/C=C\CN(C(=O)c3ccc(C)cc3)[C@H](Cc3ccccc3)C(=O)N2Cc2ccc(F)cc2)cc1` (some centres not stated)?
IDH1 R132H inh: -2%[38.3 µM]; GLP-1R inv ag: 10µM*; GLP1R ag: 0%; TrxR1 substrate: 6%; HEK293 tox: -8%; TrxR1 inh: 9%

Results for COc1ccc(/C=N\Nc2ccccc2[N+](=O)[O-])c(C(=O)O)c1OC ?
IDH1 R132H inh: 0%; GLP-1R inv ag: 0%; GLP1R ag: 2%; TrxR1 substrate: -17%; HEK293 tox: inconclusive; TrxR1 inh: 2%

What do the screens show for `O=C(CCN1CCN(c2ccccc2)CC1)Nc1ccc(Cl)cc1`?
IDH1 R132H inh: 1%; GLP-1R inv ag: inconclusive; GLP1R ag: 0%; TrxR1 substrate: 5%; HEK293 tox: -8%; TrxR1 inh: 15%

Results for CN1CCN(CCCNC(=O)c2ccc(CSCc3cccc(Cl)c3)o2)CC1 ?
IDH1 R132H inh: -1%; GLP-1R inv ag: 10µM*; GLP1R ag: 22%; TrxR1 substrate: -5%; HEK293 tox: -16%; TrxR1 inh: -10%

How did O=C(O)CCc1c2ccc(=O)c(O)c-2oc2c(O)c(O)ccc12 do in these assays?
TrxR1 substrate: -5%; TrxR1 inh: 56µM*

How did CCOC(=O)c1c(NC(=O)COC(=O)Cc2ccccc2[N+](=O)[O-])sc(C(=O)N(C)C)c1C do in these assays?
IDH1 R132H inh: 0%; GLP-1R inv ag: 57%; GLP1R ag: 19%; TrxR1 substrate: -8%[57.1 µM]; HEK293 tox: 2%; TrxR1 inh: -7%[57.1 µM]

What do the screens show for `CC(=O)Oc1ccc(Cl)cc1CN(C(C)=O)C1CCCCC1`?
IDH1 R132H inh: 5%; GLP-1R inv ag: 8.9µM*; GLP1R ag: 6%; TrxR1 substrate: 11%[57.1 µM]; HEK293 tox: -8%; TrxR1 inh: 32%[57.1 µM]

Results for CCc1nc(SCC(=O)c2cc(C)ccc2C)n[nH]1 ?
IDH1 R132H inh: 9%; GLP-1R inv ag: 5%; GLP1R ag: 3%; TrxR1 substrate: -4%; HEK293 tox: 10%; TrxR1 inh: inconclusive

Results for O=C(c1ccc(CS(=O)c2ccccc2Cl)o1)N1CCN(c2cccc(C(F)(F)F)c2)CC1 (configuration not stated) ?
IDH1 R132H inh: 10%; GLP-1R inv ag: inconclusive; TrxR1 substrate: -15%; HEK293 tox: -26%; TrxR1 inh: -9%

What do the screens show for `CCOC(=O)c1[nH]c2ccccc2c1NC(=O)c1ccccc1OC`?
IDH1 R132H inh: 11%; GLP-1R inv ag: inconclusive; GLP1R ag: 32%; TrxR1 substrate: -9%; HEK293 tox: inconclusive; TrxR1 inh: 6%

What do the screens show for `Cc1ccc(S(=O)(=O)N(C)C)cc1NC(=O)COC(=O)c1sc2cc(Cl)ccc2c1Cl`?
IDH1 R132H inh: 6%; GLP-1R inv ag: 4%; GLP1R ag: -1%; TrxR1 substrate: 0%; HEK293 tox: 5%; TrxR1 inh: 35µM*

Results for Cc1ccc(S(=O)(=O)NCC(=O)NCC(=O)N(C)Cc2ccc(Br)s2)cc1C ?
IDH1 R132H inh: -3%; GLP-1R inv ag: inconclusive; GLP1R ag: -1%; HEK293 tox: -1%

What do the screens show for `CN(C)CCNC(=O)c1cc2c(s1)-c1ccc(Cl)cc1SC2`?
IDH1 R132H inh: 8%; GLP-1R inv ag: 13µM*; GLP1R ag: -9%; TrxR1 substrate: 2%[2.29 µM]; HEK293 tox: inconclusive; TrxR1 inh: 8%[2.29 µM]

What do the screens show for `O=S(=O)(Nc1nc2ccccc2nc1NCc1ccco1)c1ccc(Cl)cc1`?
IDH1 R132H inh: 7%; GLP-1R inv ag: inconclusive; GLP1R ag: -15%; TrxR1 substrate: -1%; HEK293 tox: -6%; TrxR1 inh: -29%

What do the screens show for `COC(=O)C1=C(C)N(c2ccc(Cl)c(Cl)c2)C(=O)C1`?
IDH1 R132H inh: 6%; GLP-1R inv ag: 13µM*; GLP1R ag: -5%; TrxR1 substrate: -1%; HEK293 tox: -11%; TrxR1 inh: 50µM*

How did COc1ccccc1/C=C/C(=O)OCC(=O)NCc1ccco1 do in these assays?
IDH1 R132H inh: 4%; GLP-1R inv ag: 8%; GLP1R ag: -1%; TrxR1 substrate: 7%; HEK293 tox: -25%; TrxR1 inh: inconclusive

What do the screens show for `CCc1ccccc1NC(=O)Cn1ccn(-c2cc(C)cc(C)c2)c(=O)c1=O`?
IDH1 R132H inh: 17%; GLP-1R inv ag: -1%; TrxR1 substrate: -5%; HEK293 tox: 4%; TrxR1 inh: 2%

How did CC(=O)Nc1ccccc1OCc1cc(=O)n2c(C)csc2n1 do in these assays?
IDH1 R132H inh: 8%; GLP-1R inv ag: -4%; GLP1R ag: 2%; TrxR1 substrate: -1%; HEK293 tox: -2%; TrxR1 inh: 6%

What do the screens show for `COc1ccc(-n2c3c(cc(-c4nc(-c5ccc(Cl)cc5)cs4)c2=O)C(=O)CC(C)(C)C3)cc1`?
IDH1 R132H inh: 7%; GLP-1R inv ag: 7%; TrxR1 substrate: 9%; HEK293 tox: 2%; TrxR1 inh: 11%
